# Screening results as filed in PubChem BioAssay.
# The sample as a whole holds a higher share of hits than the screen did.
# ALOX12 inh – blocks human arachidonate 12S-lipoxygenase. Potency, µM (highest dose often 108 µM), without a hit: at the highest dose activity change, negative = inhibition, actives largely listed as inhibitors. purified 12hLO, xylenol orange hydroperoxide absorbance. P18054. AID 1671190. 580,000 compounds, 1.1% hits; further: potency means the concentration at half of the fitted maximal effect
# Target sequence (P18054 whole entry, looked up): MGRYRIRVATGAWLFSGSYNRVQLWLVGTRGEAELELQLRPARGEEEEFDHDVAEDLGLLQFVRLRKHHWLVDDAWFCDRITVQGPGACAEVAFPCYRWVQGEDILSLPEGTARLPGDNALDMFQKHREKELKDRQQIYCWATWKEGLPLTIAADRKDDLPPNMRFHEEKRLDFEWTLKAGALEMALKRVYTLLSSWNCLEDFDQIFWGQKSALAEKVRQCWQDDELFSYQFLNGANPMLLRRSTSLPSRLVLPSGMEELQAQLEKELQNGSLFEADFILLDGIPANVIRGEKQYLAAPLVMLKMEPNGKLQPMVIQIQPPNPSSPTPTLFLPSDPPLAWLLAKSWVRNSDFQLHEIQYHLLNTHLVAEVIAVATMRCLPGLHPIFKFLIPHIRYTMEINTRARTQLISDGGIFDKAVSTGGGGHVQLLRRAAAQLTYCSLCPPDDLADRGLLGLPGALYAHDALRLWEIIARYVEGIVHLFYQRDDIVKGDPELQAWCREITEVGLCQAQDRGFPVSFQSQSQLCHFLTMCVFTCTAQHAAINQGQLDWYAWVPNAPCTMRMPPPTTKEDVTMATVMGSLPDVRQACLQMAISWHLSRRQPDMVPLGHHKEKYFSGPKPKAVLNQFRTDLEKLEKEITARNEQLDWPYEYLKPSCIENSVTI
#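 Hydroperoxide product was detected by ferrous iron/xylenol orange as the 573 to 405 nm absorbance ratio. Arachidonic acid at 40 uM (final) was turned over for 30 min at room temperature by 150 nM human 12hLO, pH 7.0 Hepes buffer, after 15 min compound preincubation.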
# DT40 TDP1 CPT – DT40-hTDP1 cell growth loss with CPT | chicken DT40 Tdp1-/-;hTDP1 cells + 20 nM CPT, ATP luminescence, 48 h | Potency, µM (titrated, usually from 46.2 µM), without a hit: top-dose activity change, negative = growth inhibition, hits mostly inhibitors | 420,000 compounds, 12% hits | AID 686979; further: potency means the concentration at half of the fitted maximal effect; nearly all actives have a fitted effect of over 55% in size
#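 Chicken DT40 Tdp1-/- cells stably complemented with human TDP1 were seeded at 400 cells/well in medium containing 20 nM camptothecin, exposed to pin-transferred compounds, and grown at 37 °C for at least 48 hr. Viability was read as ATP luminescence.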
# IL-1B inflam inh – inhibitors of inflammasome signaling (IL-1 beta secretion). THP-1 LPS/ATP IL-1B secretion, AlphaLISA, 16 h; hits give low values. activity change, % at 57.5 µM. 360,000 compounds, 4.7% hits. AID 743279; in the data active means activity change below about -50%; inconclusive means mostly about -30% to -49%
#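 THP-1 cells pretreated 1 hr with compounds (up to 57.5 uM final), then stimulated with LPS (250 ng/mL final) plus ATP (1.25 mM final); secreted IL-1B measured by AlphaLISA after 16 hr, decreased signal indicating inhibition.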
# HT1080 IDH1KD tx – HT-1080 IDH1 knockdown cell toxicity (counter line); Potency, µM (series often up to 46.1 µM), for inactives: at the highest dose activity, negative = toxicity, hits mostly cytotoxic; 360,000 compounds, 2% hits; HT-1080 IDH1 knockdown viability, ATP luminescence, 48 h;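 further: potency means the concentration at half of the fitted maximal effect; 0% = DMSO wells and -100% = cell-free medium wells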
#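 After a 2 h attachment period, IDH1KD HT-1080 cells took pin-transferred compound for 48 h at 37 °C; ATP-based luminescence after 10 min room-temperature reagent incubation reported viability.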
# HT1080-NT tox – kills 2HG-producing HT-1080-NT fibrosarcoma cells; HT-1080-NT fibrosarcoma viability, CellTiter-Glo ATP luminescence, 48 h; Potency, µM (highest dose often 46.1 µM), without a hit: at the highest dose activity, negative = less viability, hits mostly cytotoxic; 360,000 compounds, 1.6% hits; AID 686970;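 further: NT is the 2HG producing partner of a matched IDH1 knockdown line; potency means the concentration at half of the fitted maximal effect; 0% = DMSO-treated cells and -100% = media-only wells without cells; nearly all actives have a fitted effect of over 55% in size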
#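 HT-1080-NT; 750 cells/well; 5% FBS RPMI; 48 h compound, 37 degrees C; CellTiter-Glo luminescence; curve fitting and curve-class assignment.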
# TDP1 cell noCPT – qHTS for Inhibitors of human tyrosyl-DNA phosphodiesterase 1 (TDP1): qHTS in cells in absence of CPT; 420,000 compounds, 15% hits; DT40 Tdp1-/- hTDP1 cells, no CPT, ATP luminescence, 48 h; Potency, µM (titrated, usually from 46.2 µM), without a hit: at the highest dose activity change, negative = growth inhibition, most hits filed as inhibitors; further: potency means the concentration at half of the fitted maximal effect; nearly all actives have a fitted effect of over 55% in size
#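 Growth kinetics read by CellTiter-Glo luminescence after ≥48 hr at 37 °C. Cells: DT40 Tdp1-/- stably carrying human TDP1, 400 per well, compound exposure in the absence of CPT (DMSO vehicle).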
# * hit, by the source's call; ? = inconclusive; nt = not tested or not shown; [ ] = another dose, or the depositor's remark. Unless noted, the call rests on the fitted dose curve; in most records, active means well fitted curve in the direction sought with a large enough effect; inconclusive means small, poorly fitted or top-dose-only effect, or another doubt; inactive means no such curve, though single readings can be large; an effect the other way counts as inactive or inconclusive. Unless noted, on the % scale 0 is the no-effect control and ±100 the full control effect.
SMILES,ALOX12 inh,DT40 TDP1 CPT,IL-1B inflam inh,HT1080 IDH1KD tx,HT1080-NT tox,TDP1 cell noCPT
CC(C)c1nc(-c2ccc(OC3CCN(C(=O)c4n[nH]c5ccccc45)C3)cc2)no1 (stereo not given),6.9%,nt,nt,nt,nt,nt
COCc1nn2c3c(cnc2c1-c1ccccc1)C(=O)CC(c1ccc(OC)cc1OC)C3 (stereo not given),-13.7%,nt,nt,nt,nt,nt
O=C(/C=C/c1ccc(Cl)cc1Cl)c1cc(Cl)ccc1O,-68.9%,nt,nt,nt,nt,nt
COc1cc(NC(=O)C(C)Oc2ccccc2)c(OC)cc1NC(=O)c1ccccc1 (stereo not given),nt,20.6µM*,-17.2,-11.0%,-2.4%,?
N/N=C/C(=N\Nc1ccc(Cl)cc1)C(=O)c1ccncc1,39.8%,8.2%,-50.8*,?,?,-23.3%
COC(=O)c1ccc(CNC(=O)C(C)Cl)cc1 (stereo not given),-19.8%,nt,nt,nt,nt,nt
CC1CCN(CCCCNC(=O)/C=C/c2ccc(OC(F)(F)F)cc2)CC1,0.1%,nt,nt,nt,nt,nt
CCOc1ccc(S(=O)(=O)NCCc2csc(-c3ccc(Cl)cc3)n2)cc1,?,6.51µM*,nt,nt,nt,5.8µM*
C/C(=N\Nc1nc2ccccc2[nH]1)c1ccc(N2CCOCC2)cc1,-10.7%,?,-96.0*,?,?,16.4µM*
COc1ccc(C2CC=C(C(C)=O)CN2S(=O)(=O)c2ccc(C)cc2)cc1 (stereo not given),-3.1%,?,12.4,4.5%,-3.0%,23.1µM*
c1cc2c(cc1C1=Nn3c(nnc3C3CCCCC3)SC1)OCO2,0.0%,18.4µM*,0.0,-13.8%,0.0%,13µM*
CN(C)c1ccc(Sc2ccc3nc(N)nc(N)c3c2)cc1,?,1.84µM*,-15.5,1.64µM*,2.31µM*,0.651µM*
COCC(=O)Nc1nc(-c2ccccc2)c(C)s1,?,3.2%,18.7,0.0%,3.7%,-5.4%
COc1ccc(Cn2c(=O)[nH]c3cc(C(=O)N4CCN(c5ccc(OC)cc5)CC4)ccc3c2=O)cc1,nt,-3.0%,11.1,4.1%,12.4%,?
CCN(CC)C(=O)c1cc2c(=O)n3cccc(C)c3nc2s1,?,-6.7%,17.2,4.7%,2.6%,-23.3%
COc1ccccc1NS(=O)(=O)c1ccc2oc(SC(C)C(=O)N3CCNC3=O)nc2c1 (stereo not given),22.8%,14.6µM*,?,-18.2%,-7.3%,?
COc1cc(C(=O)NC(c2ccc(Cl)cc2)c2cc(Cl)c3cccnc3c2O)cc(OC)c1OC (stereo not given),-25.6%,10.3µM*,nt,nt,nt,5.17µM*
CC(=O)OC1CC2C(C)(C)C(O)CC[C@@]2(C)C2CC[C@@]3(C)C(c4ccoc4)OC(=O)C4OC43[C@]12C (stereo not given in full),nt,?,nt,nt,nt,20.6µM*
Cn1cccc1Cc1nnc(SCC(=O)Nc2nccs2)n1C,-3.0%,-1.8%,0.0,2.3%,23.1%,-6.5%
Cc1ccc(S(=O)(=O)C2C(=O)N(C)C3(C)CC2c2ccccc2O3)cc1 (stereo not given),-14.5%,-23.8%,0.0,14.2%,?,16.4µM*
COc1ccc(-c2cc(C[C@H]3CNCC[C@H]3CC(=O)N(C)Cc3ccccc3)no2)cc1,6.0%[176 µM],nt,nt,nt,nt,nt
O=C(CCN1C(=O)/C(=C/c2ccc(F)cc2)SC1=S)N[C@@H](CO)Cc1ccccc1,3.3%,16.4µM*,-51.6*,1.7%,-0.9%,20.6µM*
O=C1NCCN1C1CCN(S(=O)(=O)c2ccccc2)CC1,2.2%[6.33 µM],nt,nt,nt,nt,nt
